# Source: PubChem BioAssay (National Center for Advancing Translational Sciences (NCATS))
# Only some compounds are listed: those with a hit (about 2.4% of all), similar ones and a draw of the others.
# D2 ag-1 – Beta-Arrestin HTS for Positive Allosteric Modulators of the Human D2 Dopamine Receptor: Agonists; DiscoveRx PathHunter D2 beta-arrestin, luminescence, 90 min; 100% = 57 uM dopamine signal; activation, % (no concentration beside the values); 360,000 tested, 0.084% active; AID 624465, 2012; in the data active means activation above about 40%; inconclusive means between about 15% and that limit
# Target sequence (P14416 whole entry, looked up): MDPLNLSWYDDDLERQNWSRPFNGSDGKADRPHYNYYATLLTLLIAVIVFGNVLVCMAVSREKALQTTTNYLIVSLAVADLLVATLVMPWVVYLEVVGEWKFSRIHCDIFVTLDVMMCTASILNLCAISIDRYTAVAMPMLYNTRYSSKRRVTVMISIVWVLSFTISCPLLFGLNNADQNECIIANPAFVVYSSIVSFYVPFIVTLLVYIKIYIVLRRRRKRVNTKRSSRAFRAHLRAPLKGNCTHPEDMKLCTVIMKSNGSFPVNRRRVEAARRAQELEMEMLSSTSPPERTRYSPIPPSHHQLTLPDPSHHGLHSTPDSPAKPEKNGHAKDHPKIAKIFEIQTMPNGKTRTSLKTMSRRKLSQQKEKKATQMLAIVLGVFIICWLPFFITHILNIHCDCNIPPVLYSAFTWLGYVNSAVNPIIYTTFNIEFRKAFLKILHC
#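 Agonist mode: compounds alone added to overnight-plated D2 PathHunter cells for 90 min at 37 C, with 57 uM final dopamine (EC100) defining full response. Beta-arrestin recruitment detected by chemiluminescent reagent, read after 1 h at ambient temperature.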
# D2 antag – HTS Assay for Allosteric Antagonists of the Human D2 Dopamine Receptor: Primary Screen for Antagonists. D(2) dopamine receptor (Homo sapiens), P14416. HEK293 TREx D2 cells, calcium flux, dopamine EC80. inhibition, % at 10 µM. 340,000 tested, 2% active; in the data active means inhibition above about 30%; inactive means below that, where a call was filed
#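 Inhibition of EC80 dopamine-driven calcium flux, recorded kinetically, defines activity here; cells are a tetracycline-induced HEK293 T-REx line expressing force-coupled D2.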
# D2 ag-2 – HTS Assay for Allosteric Agonists of the Human D2 Dopamine Receptor: Primary Screen for Agonists; D(2) dopamine receptor (Homo sapiens), P14416; HEK293 T-REx D2 cells, calcium flux agonist mode; activation, % at 2 µM; 340,000 tested, 0.53% active;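 active means activation over 3 SD above normal in the single-dose calcium agonist read, cut at about 30% in these data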
#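 HEK293 Trex D2 cells, tetracycline-induced, o/n 30 C 5% CO2; no-wash Ca dye, RT 30–90 min; 10-cycle baseline, 23 nl cpd added, kinetic Ca read 180 s; agonist hits = positive Ca response.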
# D2 PAM-1 – Beta-Arrestin HTS for Positive Allosteric Modulators of the Human D2 Dopamine Receptor: Potentiators; DiscoveRx D2 beta-arrestin cells, luminescence, 90 min; 100% = 57 uM dopamine signal; potentiation, % (no concentration beside the values); 360,000 tested, 0.23% active; D(2) dopamine receptor (Homo sapiens), P14416; in the data active means potentiation above about 50%; inconclusive means mostly about 30% to 49%
#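 PathHunter D2 cells, attached overnight at 37 deg C, received compound in DMSO plus dopamine at EC20 (50 nM final) for 90 min at 37 deg C. Beta-arrestin recruitment was read as luminescence after 1 h with detection reagent at ambient temperature.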
# D2 PAM-2 – HTS Assay for Positive Allosteric Modulators of the Human D2 Dopamine Receptor: Primary Screen for Potentiators. D(2) dopamine receptor (Homo sapiens), P14416. HEK293 T-REx D2, calcium flux, EC20 dopamine potentiation. potentiation, % at 10 µM. 340,000 tested, 0.34% active. AID 485347, 2010;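 active means potentiation over 3 SD above the plate norm, cut at about 30% in these data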
#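 Tetracycline-induced Hek293 Trex D2 cells, force-coupled to calcium, loaded with no-wash calcium dye. Compound added with 180 s kinetic read for agonism, then EC20 dopamine and a further 180 s read for potentiation.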
# Numbers stand for hits; - = inactive; ? = inconclusive; . = no result shown; ! = a repeat was not active.
SMILES,D2 ag-1,D2 antag,D2 ag-2,D2 PAM-1,D2 PAM-2
COc1cc(-c2onc3ccc(Br)cc23)cc(OC)c1OC,?,-,-,59,-
CC(C)c1ccc(NC(=O)CCNS(=O)(=O)c2cccc3nonc23)cc1,-,-,-,-,-
O=C(NCC1CCOCC1)c1ccc2nc(Cc3cccc(Cl)c3)oc2c1,-,61,-,-,-
CCCn1c(CCC(=O)Nc2cc(Cl)c(OC)cc2OC)nc2cccnc21,.,.,-,.,-
Cc1ccc(C2C3=C(CC(C)(C)CC3=O)Nc3n[nH]c(C)c32)cc1 (stereo unspecified),-,-,-,-,-
CN=c1scc(-c2ccccc2F)n1/N=C/c1ccc[nH]1,-,-,-,-,-
COc1ccc(NC(=O)c2cc(-c3ccccc3Cl)on2)cc1,-,-,-,-,-
CCc1cccc(NC(=O)Cn2c(-c3ccc(F)cc3)cc(C(C)=O)c2C)c1,.,.,.,.,-
COc1ccccc1N1CCN(C(=O)c2cc3c(s2)CCCCC3)CC1,-,.,.,-,.
Fc1cccc(Cc2noc(CN3CCC(c4ccncc4)CC3)n2)c1,-,52.6,-,-,-
CCN(CCCNC(=O)CSc1cc(=O)n(CC)c2ccccc12)c1cccc(C)c1,.,.,-,.,-
CCCn1c(CCc2ccccc2)nnc1SCC(=O)N1CCCC1,-,-,-,-,-
CCN1CCc2c(C#N)c(N3CCCCC3)nc(NCc3ccccc3)c2C1,-,-,-,-,-
Cc1ccccc1Nc1nc(-c2sc(NC(=O)c3cccc(Cl)c3)nc2C)cs1,.,-,-,.,31
COc1ccc(OCC(=O)N/N=C\c2ccco2)cc1,-,-,-,-,-
O=C(N/N=C/c1cccnc1)c1cccc(Cl)c1,-,35.0,-,-,-
CCOC(=O)c1c(C)[nH]c(C)c1S(=O)(=O)NCC1CCN(Cc2cccc(F)c2)CC1,-,73.9,-,-,-
COc1ccccc1N1CCN(C2CCCN(Cc3cc(F)cc(F)c3)C2)CC1 (stereo unspecified),-,41,-,-,-
O=c1cc(CN2CCCCCC2)nc2sccn12,-,-,-,-,-
CCN(CC)S(=O)(=O)c1ccc2c(c1)nc(CN(C)C(=O)Nc1ccc(C)c(Cl)c1)n2C,.,.,.,.,-
CSc1ccc(/C=C/C(=O)OCC(=O)NC2CCCC2)cc1,-,.,.,-,.
COc1ccc(-c2cc(C(=O)Nc3ccc4c(c3)OCO4)no2)cc1,-,-,-,-,31!
COc1ccc(CNC(=O)Cn2c(=O)oc3cc(S(=O)(=O)N4CCCCCC4)ccc32)cc1,.,.,.,.,-
COc1ccccc1N1CCN(CCCNc2cc(=O)n(C)c(=O)n2C)CC1,-,64,58,-,-
O=C(/C=C/c1ccc(N2CCC(c3ccccc3)=N2)cc1)c1ccccc1,-,33,37,-,-
SMILES,D2 ag-1,D2 antag,D2 ag-2,D2 PAM-1,D2 PAM-2
CC1CCC(NC(=O)CCCn2sc3ccccc3c2=O)CC1 (stereo unspecified),-,39.0,-,-,-
C[C@@H](CN1C2=NC[C@H](C)N2C[C@H]1Cc1ccc(O)cc1)NC(=O)CCC1CCCCC1,-,51.6,-,-,-
CCCS(=O)(=O)NC(=O)C1(C)CCN(C(=O)COc2ccc(Cl)cc2Cl)C1 (stereo unspecified),-,.,.,59.7,.
CCCOc1ccc(OCCOCCN2CCc3ccccc3C2)cc1,-,31.4,-,-,-
CSc1ncc(C(=O)NCc2ccc(F)cc2)c(-c2ccccc2)n1,.,.,-,.,-
COc1cccc(-c2nn(C)c3sc(C(=O)NCCCN(C)Cc4ccccc4)cc23)c1,-,33,-,-,-
CCC(=O)N1CCc2cc(Br)cc(S(=O)(=O)CCC(=O)NCc3ccc(F)cc3)c21,.,.,.,.,-
COc1ccc(OC)c(CN2CCN(CCc3ccccc3)C(CCO)C2)c1 (stereo unspecified),-,44.9,-,-,-
CCN1CCc2nc(SCC(=O)Nc3ccc(OC)cc3)c(C#N)cc2C1,-,36,-,-,-
COCCn1c(C)cc(/C=C2/SC(=O)N(CC(=O)N3CCCC3)C2=O)c1C,-,34,-,-,-
OCC1(CCc2ccccc2)CCN(Cc2cnc(N3CCCC3)s2)CC1,-,.,.,-,.
O=C1CC(C(=O)Nc2ccccc2)N=C(N2CCCCC2)N1 (stereo unspecified),-,-,-,-,-
Cc1cc(C(=O)COC(=O)c2cc(O)c3ccccc3c2O)c(C)n1CC1CCCO1 (stereo unspecified),?,-,-,82.7,-
CCCCN(C)CCNC(=O)C1CCN(c2nc3ccc(CC)cc3s2)CC1,.,.,-,.,-
CC(=O)N1c2ccc(S(=O)(=O)N(C)CC(=O)NC3CCCCC3C)cc2CC1C (stereo unspecified),-,-,-,-,42
CC(C)c1ccc(NC(=O)CSc2n[nH]c(=O)n2-c2cccnc2)cc1,-,31,-,-,-
CC(O)(c1cccc(F)c1)c1nc(-c2cnc3ccccc3c2)cs1 (stereo unspecified),148,.,.,65,.
Clc1c(Cl)c(Cl)c2n[nH]nc2c1Cl,-,38.1,-,-,-
CSc1cccc(CN2CCN(CCC(C)C)C(CCO)C2)c1 (stereo unspecified),-,59,-,-,-
Fc1ccc(NC(=S)NCCc2ccc(Cl)cc2)cc1,-,31.7,-,-,-
Cc1occc1C(=O)NNC(=O)c1nn(C)c(=O)c2ccccc12,-,-,-,-,30.9
O=c1c2oc3ccccc3c2n(Cc2ccccc2Cl)c(=O)n1Cc1ccco1,.,.,.,.,-
COCc1ccc(CN2CCC(C(=O)Nc3cccc(-c4cccc(Cl)c4)c3)CC2)o1,-,34,-,-,-
Cc1csc2nc(CSc3nc4ccccc4o3)c(Br)n12,-,-,-,-,36.3
Cc1ccc(C(=O)NNc2ncnc3c2cnn3C)cc1,-,31,-,-,-
